Assay results published in PubChem BioAssay (NCATS).
Records with an inconclusive call do not appear. The source made the active and inactive calls. The call rests on the fitted dose curve; in most records, active means well fitted curve in the direction sought with a large enough effect; inconclusive means small, poorly fitted or top-dose-only effect, or another doubt; inactive means no such curve, though single readings can be large; an effect the other way counts as inactive or inconclusive.

Assays:
[1] = Quantitative High-Throughput drug screen in 47 multiple myeloma cell lines against the NCATS MIPE library collection: INA6_PLB cell viability assay (AID 1918965; further: nearly all actives have a fitted effect of over 55% in size)
Method in brief: (§1)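 Steps: seed 500 cells per well; pin-transfer MIPE 4.0 library; incubate 48 h at 37C, 5% CO2, humidified; add CellTiter-Glo, 5 min room temperature; read luminescence.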

[2] = Quantitative High-Throughput drug screen in 47 multiple myeloma cell lines against the NCATS MIPE library collection: H1112_PLB cell viability assay (AID 1918967; further: nearly all actives have a fitted effect of over 30% in size)
Method in brief: (§2)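 Inhibition of cell viability is measured here. Each line was plated at 500 cells per well, treated with MIPE 4.0 drugs, kept 48 hours at 37C, then assayed for ATP content by CellTiter-Glo luminescence.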

[3] = Quantitative High-Throughput drug screen in 47 multiple myeloma cell lines against the NCATS MIPE library collection: MOLP8_DSMZ cell viability assay (AID 1918977); further: nearly all actives have a fitted effect of over 45% in size
Method in brief: (§3)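 Inhibition of viability over 48 h was scored by ATP content (CellTiter-Glo) in 500-cell wells. Zero and full viability were defined by media-only and DMSO-only wells.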

[4] = Quantitative High-Throughput drug screen in 47 multiple myeloma cell lines against the NCATS MIPE library collection: NCIH929_DSMZ cell viability assay (AID 1918978); further: nearly all actives have a fitted effect of over 35% in size
Method in brief: as §3

[5] = Quantitative High-Throughput drug screen in 47 multiple myeloma cell lines against the NCATS MIPE library collection: OCIMY1_PLB cell viability assay (AID 1918979); further: nearly all actives have a fitted effect of over 35% in size
Method in brief: as §3

[6] = Quantitative High-Throughput drug screen in 47 multiple myeloma cell lines against the NCATS MIPE library collection: MM1R_ATCC cell viability assay (AID 1918981); further: nearly all actives have a fitted effect of over 35% in size
Method in brief: as §3

[7] = Quantitative High-Throughput drug screen in 47 multiple myeloma cell lines against the NCATS MIPE library collection: KMS28PE_JCRB cell viability assay (AID 1918983); further: nearly all actives have a fitted effect of over 35% in size
Method in brief: as §3

[8] = Quantitative High-Throughput drug screen in 47 multiple myeloma cell lines against the NCATS MIPE library collection: KMS34_JCRB cell viability assay (AID 1918985); further: nearly all actives have a fitted effect of over 40% in size
Method in brief: as §3

[9] = Quantitative High-Throughput drug screen in 47 multiple myeloma cell lines against the NCATS MIPE library collection: Karpas25_ECACC cell viability assay (AID 1918968; further: nearly all actives have a fitted effect of over 35% in size)
Method in brief: as §2

[10] = Quantitative High-Throughput drug screen in 47 multiple myeloma cell lines against the NCATS MIPE library collection: KMS27_JCRB cell viability assay (AID 1918970); conditions: KMS27 myeloma cells, CellTiter-Glo ATP viability, 48 h; viability (% of DMSO): at 45.8 µM (top of the series); further: nearly all actives have a fitted effect of over 30% in size
Method in brief: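 CellTiter-Glo luminescence after 48 h drug exposure at 37 °C; 500 cells/well, 1536-well format, pin-tool compound addition; DMSO = 100%, media-only = 0% viability.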

[11] = Quantitative High-Throughput drug screen in 47 multiple myeloma cell lines against the NCATS MIPE library collection: MM1S_ATCC cell viability assay (AID 1918980); further: nearly all actives have a fitted effect of over 45% in size
Method in brief: as §3

[12] = Quantitative High-Throughput drug screen in 47 multiple myeloma cell lines against the NCATS MIPE library collection: KMS12BM_JCRB cell viability assay (AID 1918971); further: nearly all actives have a fitted effect of over 35% in size
Method in brief: (§4)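 qHTS of the MIPE 4.0 collection: 500 myeloma cells/well, 48 h drug exposure at 37C in 5% CO2, then CellTiter-Glo for 5 min at room temperature before luminescence reading.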

[13] = Quantitative High-Throughput drug screen in 47 multiple myeloma cell lines against the NCATS MIPE library collection: KMS12PE_JCRB cell viability assay (AID 1918972); further: nearly all actives have a fitted effect of over 30% in size
Method in brief: as §1

[14] = Quantitative High-Throughput drug screen in 47 multiple myeloma cell lines against the NCATS MIPE library collection: KMS20_JCRB cell viability assay (AID 1918973); further: nearly all actives have a fitted effect of over 45% in size
Method in brief: as §2

[15] = Quantitative High-Throughput drug screen in 47 multiple myeloma cell lines against the NCATS MIPE library collection: KMS26_JCRB cell viability assay (AID 1918975); further: nearly all actives have a fitted effect of over 45% in size
Method in brief: as §4

[16] = Quantitative High-Throughput drug screen in 47 multiple myeloma cell lines against the NCATS MIPE library collection: LP1_DSMZ cell viability assay (AID 1918982); further: nearly all actives have a fitted effect of over 35% in size
Method in brief: as §3

[17] = Quantitative High-Throughput drug screen in 47 multiple myeloma cell lines against the NCATS MIPE library collection: L363_DSMZ cell viability assay (AID 1918984); conditions: L363 myeloma viability, CellTiter-Glo ATP luminescence, 48 h; viability (% of control): at 45.8 µM (top of the series); further: nearly all actives have a fitted effect of over 40% in size
Method in brief: as §3

[18] = Quantitative High-Throughput drug screen in 47 multiple myeloma cell lines against the NCATS MIPE library collection: MMM1_PLB cell viability assay (AID 1918976); further: nearly all actives have a fitted effect of over 35% in size
Method in brief: as §3

[19] = Quantitative High-Throughput drug screen in 47 multiple myeloma cell lines against the NCATS MIPE library collection: KMS21BM_JCRB cell viability assay (AID 1918974); conditions: ATP luminescence, 48 h; viability: at 45.8 µM (top of the series)
Method in brief: as §2

Measured: Potency
Potency means the concentration at half of the fitted maximal effect.

CN(C)CCOc1cc(-c2cn[nH]c2)ccc1NC(=O)C1COc2ccccc2O1 (centres undefined)
active: [1] 13.2 µM | [4] 18.7 µM | [6] 13.2 µM | [7] 13.2 µM | [8] 9.35 µM
inactive: [2] | [3] | [5]

CCNC(=O)c1noc(-c2cc(C(C)C)c(O)cc2O)c1-c1ccc(CN2CCOCC2)cc1
inactive: [10]
active: [1] 0.0833 µM | [9] 0.0332 µM | [4] 0.0418 µM | [11] 0.0332 µM

N#CC1(c2cccc(C(=O)Nc3cc(Oc4ccc5nc(NC(=O)C6CC6)sc5n4)ccc3F)c2Cl)CC1
active: [1] 5.9 µM | [2] 13.2 µM | [12] 13.2 µM | [13] 2.09 µM | [14] 0.469 µM | [4] 6.62 µM | [6] 14.8 µM
inactive: [8]

CN1CCC[C@H]1CCO[C@](C)(c1ccccc1)c1ccc(Cl)cc1
active: [1] 18.7 µM | [9] 13.2 µM | [4] 11.8 µM | [11] 23.5 µM | [7] 23.5 µM
inactive: [15] | [3] | [5] | [16] | [8]

CC[C@H](C)n1cc(C)c2c(C(=O)NCc3c(C)cc(C)[nH]c3=O)cc(-c3ccc(N4CCNCC4)nc3)cc21
inactive: [17]
active: [1] 18.7 µM | [9] 23.5 µM | [14] 18.7 µM | [5] 26.4 µM | [11] 0.935 µM | [16] 23.5 µM

O=C1Nc2ccc(I)cc2C1=Cc1cc(Br)c(O)c(Br)c1
active: [1] 2.96 µM | [9] 14.8 µM | [10] 10.5 µM | [12] 16.6 µM | [15] 16.6 µM

Cc1cnc(CNC(=O)c2c(=O)c3ccc(N4CCCN(C)CC4)nc3n3c2sc2ccccc23)cn1
active: [1] 2.57 µM | [12] 0.323 µM | [15] 12.9 µM | [18] 9.11 µM | [3] 9.11 µM | [11] 2.88 µM | [6] 7.24 µM | [7] 12.9 µM
inactive: [9] | [10]

N#Cc1c(N(CC(=O)O)CC(=O)O)sc(C(=O)O)c1CC(=O)O
active: [1] 14.8 µM | [9] 18.7 µM | [14] 16.6 µM
inactive: [5] | [16] | [7]

CN1[C@H]2CC[C@H]1CC(OC(=O)c1c[nH]c3ccccc13)C2 (some centres undefined)
inactive: [1] | [10] | [12] | [13] | [15] | [5] | [6] | [16] | [8]
active: [18] 1.32 µM | [3] 2.35 µM | [4] 18.7 µM | [11] 20.9 µM | [7] 9.35 µM

O=C(O)c1ccc(O)c2ncc(N3CCOCC3)cc12
inactive: [1] | [15] | [5] | [7]
active: [9] 18.7 µM | [10] 23.5 µM | [13] 26.4 µM | [4] 18.7 µM | [11] 23.5 µM | [16] 20.9 µM | [17] 20.9 µM

CN1CCN2c3ncccc3Cc3ccccc3C2C1 (centres undefined)
inactive: [1] | [2] | [13] | [14] | [15] | [4] | [5] | [6] | [16] | [7] | [8]

CC=C(C(=CC)c1ccc(O)cc1)c1ccc(O)cc1
inactive: [3] | [4] | [5] | [7]
active: [1] 16.6 µM | [10] 11.8 µM | [12] 16.6 µM | [13] 16.6 µM | [11] 11.8 µM | [17] 13.2 µM

NS(=O)(=O)c1ccc(Nc2nc(OCC3CCCCC3)c3[nH]cnc3n2)cc1
inactive: [5]
active: [1] 3.32 µM | [9] 13.2 µM | [12] 26.4 µM | [13] 20.9 µM | [14] 20.9 µM | [19] 4.18 µM | [18] 2.09 µM | [4] 4.18 µM | [6] 14.8 µM | [17] 20.9 µM

N#Cc1ccc(Oc2ccc3c(c2)COB3O)cc1
active: [1] 20.9 µM | [10] 23.5 µM | [19] 3.32 µM
inactive: [5] | [7]

CC(C)c1c(C(=O)Nc2ccccc2)c(-c2ccccc2)c(-c2ccc(F)cc2)n1CC[C@H](O)C[C@@H](O)CC(=O)O
active: [1] 8.33 µM | [9] 11.8 µM | [10] 4.69 µM | [12] 13.2 µM | [13] 6.62 µM | [18] 8.33 µM | [6] 10.5 µM | [16] 20.9 µM | [7] 18.7 µM
inactive: [15] | [5]

Oc1ccc(C=Cc2cc(O)cc(O)c2)cc1
active: [1] 16.6 µM | [9] 18.7 µM | [12] 33.2 µM | [18] 16.6 µM | [11] 18.7 µM | [6] 16.6 µM | [8] 5.26 µM
inactive: [10] | [13] | [4] | [5] | [7]
